Assay results from PubChem BioAssay (NCI).
This is part of a sample that, as a whole, favours compounds with a hit. Of some 83,000 tested, about 20% had one in any assay.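 A percent growth of 40 corresponds to 60% growth inhibition; 0 means no net growth; -100 means all cells died. Active threshold: below 10.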 Unmarked numbers belong to inactive results. Active and inactive are the calls of the source.

What follows are molecules tested on DU-145 prostate (assay: NCI-60 one-dose screen, 48 h (100 = growth as untreated, 0 = no growth, -100 = all killed)). Conditions: 10 µM unless noted.

| Structure (SMILES) | growth |
| --- | --- |
| O=C(COc1cccc(/C=C2\Oc3ccccc3C2=O)c1)c1ccc([N+](=O)[O-])cc1 | 111% |
| CC[C@]12C=CCN3CC[C@@]4(c5ccc(OC)cc5N(C)[C@H]4[C@@](O)(C(=O)OC)[C@@H]1OC(=O)CCC(=O)N[C@H](Cc1c[nH]c4ccccc14)C(=O)OC)[C@@H]32 | -49.9% [100 µM] (active) |
| C=C(C)[C@@H]1CC[C@]2(C(N)=O)CC[C@]3(C)[C@H](CC[C@@H]4[C@@]5(C)C/C(=C/c6cccnc6)[C@H](O)C(C)(C)[C@@H]5CC[C@]43C)[C@@H]12 | 38.2% [100 µM] |
| CSc1nc2sc3cc(Cl)c(Cl)cc3n2c(=N)c1C#N | 107% |
| COc1ccc(/C=C2\N=C(Nc3ccccc3)N(NC(=O)c3ccccn3)C2=O)cc1 | 109% |
| O=C(NCCCNC(=O)OCc1ccc2cccc(O)c2n1)OCc1ccc2cccc(O)c2n1 | 28.7% |
| COc1cc(C(=O)/C=C/c2c(-c3ccc(F)cc3)nc3sccn23)cc(OC)c1OC | 27.4% |
| CCCCCCCCCCCCNC(=S)N/N=C/c1ccccc1O | 68.1% |
| CCCc1cc2cc(-n3nc(C)c4c3CC(C)(C)CC4=O)cc(NC3CCSCC3)c2c(=O)[nH]1 | 42.9% |
| COc1ccc(-c2cc(-c3ccc(OC)c(OC)c3)nc(SCCCCCC(=O)NO)n2)cc1 | 58.8% |
| CCC(C)[C@H](NC(=O)NC(=O)NC(=O)CI)C(=O)OC (stereo partly drawn) | 108% |
| CCN(CC)c1ccc(/C=C/c2ccc3cc(C)ccc3[n+]2CC)cc1 | 20.1% |
| N/C(=N\c1nc2ccccc2[nH]1)NC(=O)Cc1cccc2ccccc12 | 92.8% |
| CC1(C)CC[C@]2(C(N)=O)CC[C@]3(C)C(=CC[C@@H]4[C@@]5(C)C/C(=C/c6ccncc6)C(=O)C(C)(C)[C@@H]5CC[C@]43C)[C@@H]2C1 | -36.4% [100 µM] (active) |
| Cc1ccc(C2=C/C(=C/c3ccc(Br)cc3)C(=O)N2CCc2ccc(S(N)(=O)=O)cc2)cc1 | 104% |
| Cc1ccc(NCCN2CCCCC2)c2c(=O)c3ccccc3sc12 | 36.7% |
| CC1(C)CC(=O)c2c(ccc(C(=O)C[C@@H](N)CO)c2N)O1 | 18.2% |

| Structure (SMILES) | growth |
| --- | --- |
| CCCCC1COc2cccc3c2N1C=C/C3=C\C(=O)n1ccc2ccccc21 (stereo not drawn) | 99.1% |
| CC(C)CSc1ncnc2nc[nH]c12 | 100% |
| CC1(C)CC[C@]2(C(=O)O)CC[C@]3(C)C(=CC[C@@H]4[C@@]5(C)C/C(=C/c6cccnc6)[C@H](O)C(C)(C)[C@@H]5CC[C@]43C)[C@@H]2C1 | 5.35% [100 µM] (active) |
| COc1ccc(C=C2c3ccccc3-c3ccccc32)cc1 | 84.6% |
| C#C[C@]1(O)CC[C@H]2[C@@H]3CC=C4c5nc(Nc6ccc(OC)cc6OC)sc5CC[C@]4(C)[C@H]3CC[C@@]21C | 39% |
| CCOC(=O)c1nn(C2CCCCO2)c2ccc(NC(=O)CSc3nc4ccccc4c(=O)[nH]3)cc12 (stereo not drawn) | 102% |
| O=c1[nH]cnc2c1ccn2C1OC(CO)C(O)C1O (stereo not drawn) | 18.4% |
| CCOC(=O)C(=Cc1ccccc1[N+](=O)[O-])C(=O)OCC | -51.5% (active) |
| Cc1cc(C)c(S(=O)(=O)/N=c2/n(-c3ccccc3)nc3n2CCN3C2=NCCN2)c(C)c1 | 98% |
| COC(=O)c1cc2c(=O)[nH]cc3c2c(n1)CCC3 | 116% |
| Cn1cc(-c2noc(C(=O)c3cn(C)c4ncccc34)n2)c2ccccc21 | 87.4% |
| O=c1cc(-c2ccccc2)oc2cc(OCc3cn(Cc4ccc(F)cc4)nn3)cc(O)c12 | 65.8% [100 µM] |
| Cc1ccc(Cn2c(O)c(N=NC(=O)c3ccc(S(N)(=O)=O)cc3)c3ccccc32)cc1 | 107% |
| CC[C@]12C=CCN3CC[C@@]4(c5ccc(OC)cc5N(C)[C@H]4[C@@](O)(C(=O)OC)[C@@H]1OC(=O)CCC(=O)O[C@H]1CC[C@H]4[C@@H]5CCC6=CC(=O)CC[C@@H]6[C@H]5CC[C@]14C)[C@@H]32 | 26% [100 µM] |
| CCC(Br)(CC)C(=O)c1ccc(OCC(=O)O)c(Cl)c1Cl | 114% |
| Oc1c(CNCCNCc2cc(Cl)cc(Cc3ccccc3)c2O)cc(Cl)cc1Cc1ccccc1 | 24.2% |
